Data as given in PMC5540273 (PLoS ONE, 2017).

Each molecule was assayed on T1, PYK2. Conditions: concentration: 1 μM, replicates: in singlicate; n = 1.
T1 construct: gene PTK2B
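Note: KINOMEscan kinase panel screen.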

Row | SMILES | %Inh [%]
1 | COc1ccc(Nc2ncc(C#N)c(Nc3ccccc3C(N)=O)n2)cc1N1CCN(C)CC1.Cl [GSK1558669] | 99.2
2 | O=C(Nc1cccc(-c2nn3ncccc3c2-c2ccnc(Nc3cccc(C(F)(F)F)c3)n2)c1)c1c(F)cccc1F [GSK299495] | 23
3 | Cc1cccc(-c2nc(Nc3ccc4ncsc4c3)c3ccccc3n2)n1 [GW867588] | 0
4 | Cl.Nc1ncnc2occ(-c3ccc(NC(=O)Nc4cc(C(F)(F)F)ccc4F)cc3)c12 [SB-707548] | 19
5 | C[C@@H](Oc1cc(-n2cnc3ccc(NC(=O)NC(C)(C)C)cc32)sc1C(N)=O)c1ccccc1Cl [GSK346294] | 0
6 | c1ccc(-c2cc(-c3c[nH]nc3-c3ccccn3)ccn2)cc1 [GW576604] | 0
7 | Cc1nnc(-c2ccc3occ(-c4ccc(C(C)O)cc4)c3c2)o1 (centres unmarked) | 2
8 | CC(C)Oc1ccc2c(-c3ccnc(Nc4ccc(N5CCN(C)CC5)cc4)n3)cnn2n1 [GW696155] | 42
9 | NS(=O)(=O)c1cccc(-c2ccc3ncc(N4CCOCC4)nc3c2)c1 [GSK1535721] | 10
10 | Fc1ccc(-c2ncn(CCCN3CCOCC3)c2-c2ccccn2)cc1 [SB-211742] | 0
11 | CN(C1=C(c2ccccc2)C(=O)NC1=O)c1ccccc1 [SB-334860] | 0
12 | CCc1nc(-c2cccc(C)c2)c(-c2ccnc(NCc3ccccc3)c2)s1 | 9
13 | O=C(NCCNc1ccnc(Nc2ccc(F)cc2)n1)Nc1ccccc1F [GSK1379880] | 16
14 | O=c1cc(N2CCOCC2)nc2n(Cc3cccc(F)c3)ccn12 [GSK2297430] | 22
15 | CC(C)(C)n1cnc2c(N)ncnc21 [SKF-97359] | 0
16 | O=c1cc(N2CCOCC2)nc2n(Cc3cccc(C(F)(F)F)c3)ccn12 [GSK2297543] | 3
17 | Cc1cccc(Cn2ccn3c(=O)cc(N4CCOCC4)nc23)c1 [GSK2297542] | 12
18 | O=C(NCCNc1ccnc(Nc2ccc(F)cc2)n1)c1cc2ccccc2s1 [GSK1379874] | 29

Row | SMILES | %Inh [%]
19 | Cn1ccc2ncnc(Oc3ccc(NC(=O)Nc4ccncc4)c(Cl)c3)c21 | 0
20 | COc1ccc(COc2cc(-n3cnc4ccccc43)sc2C(N)=O)cc1 [GSK1024304] | 0
21 | Cc1ccc(C(=O)NCC(N)=O)cc1-n1c(C)cc(OCc2ccc(F)cc2F)c(Br)c1=O | 15
22 | Cc1ccc(NC(=O)c2ccnc(N3CCN(C)CC3)c2)cc1-c1ccc(C(=O)NCC2CC2)cc1 [GW775604] | 0
23 | Fc1ccc(-c2nn3c(OCC(F)(F)F)cccc3c2-c2ccncc2)cc1 [GW514784] | 1
24 | Fc1ccc(-c2ncn(CCCN3CCOCC3)c2-c2cccnc2)cc1 [SB-211743] | 0
25 | O=C(NOCC1CC1)c1ccc(F)c(F)c1Nc1ccc(I)cc1Cl | 0
26 | O=C(Nc1n[nH]c2cc(-c3cccc(F)c3)ccc12)C1CC1 [SB-735464] | 0
27 | COc1ccc(Nc2nccc(N3CCC(NC(=O)Nc4cccc(C(C)=O)c4)C3)n2)cc1 (centres unmarked) [GSK1379731] | 0
28 | N#Cc1ccc(-c2cc(-c3c[nH]nc3-c3ccccn3)ccn2)cc1 [GW693028] | 0
29 | COC(=O)Nc1nc2cc(Oc3ccc(NC(=O)Nc4cc(F)ccc4F)cc3)ccc2[nH]1.Cl [GW701424] | 0
30 | O=c1cc(N2CCOCC2)nc2n(Cc3cccc4ccccc34)ccn12 [GSK2333389] | 17
31 | c1ccc(-c2n[nH]cc2-c2ccnc3ccccc23)nc1 [GW271431] | 9
32 | Nc1nccc(-c2c(-c3ccc(F)cc3)ncn2C2CCN(CC(F)(F)F)CC2)n1 [SB-236560] | 5
33 | NCC(NC(=O)c1cc(-c2cn[nH]c2)c(-c2ccnc3[nH]ccc23)s1)c1ccccc1.O=C(O)C(F)(F)F.O=C(O)C(F)(F)F (centres unmarked) [GSK1325775] | 0
34 | Cc1c2ccc(N(C)c3ccnc(Nc4cccc(S(N)(=O)=O)c4)n3)cc2nn1Cc1ccccc1.Cl.Cl [GW787226] | 9
35 | COc1ccc(S(=O)(=O)NC2CCN(c3cc(C)nc(Nc4cccc(C#N)c4)n3)CC2)cc1.O=C(O)C(F)(F)F [GSK1653539] | 1
